Assay results as given in PubChem BioAssay AID1159580 (chemical genetic matrix, 2015).
Several values for one entry are separate records, joined by “and”; a condition that tells them apart may be missing. Identical values can stand only once. About 2,000 (36%) of roughly 5,500 compounds were called active. Another 18% or so got no clear call; they are omitted. Rule as the data show it: active = normalized growth mostly below about 0.91 (no sharp cut-off); inconclusive = no clear call, values can overlap the other calls; inactive = mostly above about 0.92. The list shows a part of the results.

Assay: chemical genetic growth profiling, strain panel (AID 1159580);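 also: tested at 20 µM; growth read once vehicle control cultures reached saturation at 30 °C; 1 = growth at the plate median or of vehicle wells; lower values mean less growth of the strain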
Conditions: S. cerevisiae deletion strains, growth OD

Measured: normalized growth

Cc1cc(=O)n(-c2ccccc2)n1C
inactive: locus YAL013W, strain DEP1, active compounds read low 1.02 | locus YAL021C, strain ccr4, active compounds read low 0.962 | locus YAL026C, strain drs2, active compounds read low 1 | locus YAL030W, strain snc1, active compounds read low 1 | locus YBL061C, strain skt5, active compounds read low 0.992 | locus YBR009C, strain hhf1, active compounds read low 1.06 | locus YBR021W, strain FUR4, active compounds read low 1 | locus YBR023C, strain chs3, active compounds read low 0.987 | locus YBR171W, strain sec66, active compounds read low 0.987 | locus YBR229C, strain ROT2, active compounds read low 1.01 | locus YBR231C, strain swc5, active compounds read low 1.01 | locus YBR279W, strain paf1, active compounds read low 0.995 | locus YCL011C, strain gbp2, active compounds read low 0.995 | locus YCL016C, strain dcc1, active compounds read low 0.979 | locus YCL029C, strain bik1, active compounds read low 0.996 | locus YCL061C, strain MRC1, active compounds read low 0.981 | locus YCL069W, strain vba3, active compounds read low 0.997 | locus YCR088W, strain abp1, active compounds read low 0.991 | locus YDL005C, strain med2, active compounds read low 0.991 | locus YDL035C, strain GPR1, active compounds read low 1.04 | locus YDL040C, strain nat1, active compounds read low 0.991 | locus YDL074C, strain BRE1, active compounds read low 1.02 | locus YDL101C, strain DUN1, active compounds read low 0.999 | locus YDL185W, strain tfp1, active compounds read low 0.994 | locus YDL192W, strain arf1, active compounds read low 0.989 | locus YDR001C, strain nth1, active compounds read low 0.983 | locus YDR069C, strain doa4, active compounds read low 1.02 | locus YDR101C, strain arx1, active compounds read low 0.983 | locus YDR137W, strain rgp1, active compounds read low 0.978 | locus YDR159W, strain sac3, active compounds read low 1.01 | locus YDR162C, strain NBP2, active compounds read low 1.04 | locus YDR195W, strain ref2 0.998 | locus YDR297W, strain sur2, active compounds read low 0.99 | locus YDR318W, strain mcm21, active compounds read low 0.989 | locus YDR334W, strain swr1, active compounds read low 0.986 | locus YDR335W, strain msn5, active compounds read low 0.992 | locus YDR388W, active compounds read low 0.986 | locus YDR392W, strain spt3, active compounds read low 0.94 | locus YDR502C, strain sam2, active compounds read low 0.994 | locus YEL003W, strain gim4, active compounds read low 1 | locus YEL037C, strain rad23, active compounds read low 0.995 | locus YEL061C, strain CIN8 (second series), active compounds read low 0.99 | locus YEL061C, strain CIN8, active compounds read low 1 | locus YER015W, strain faa2, active compounds read low 0.985 | locus YER016W, strain bim1, active compounds read low 0.996 | locus YER110C, active compounds read low 0.987 | locus YER111C, strain swi4, active compounds read low 0.984 | locus YER155C, strain BEM2 (second series), active compounds read low 1.01 | locus YER155C, strain BEM2, active compounds read low 1 | locus YER167W, strain BCK2, active compounds read low 1.02 | locus YFR010W, strain ubp6, active compounds read low 1 | locus YGL078C, strain dbp3, active compounds read low 0.982 | locus YGL086W, strain mad1, active compounds read low 0.989 | locus YGL167C, strain pmr1, active compounds read low 0.996 | locus YGL173C, strain kem1, active compounds read low 0.992 | locus YGL227W, strain vid30, active compounds read low 0.993 | locus YGL240W, strain doc1, active compounds read low 1 | locus YGL248W, strain PDE1, active compounds read low 0.999 | locus YGL253W, strain hxk2, active compounds read low 0.975 | locus YGR078C, strain PAC10, active compounds read low 1 | locus YGR135W, strain pre9, active compounds read low 1 | locus YGR229C, strain SMI1, active compounds read low 1.04 | locus YGR252W, strain gcn5, active compounds read low 1 | locus YHR013C, strain ard1, active compounds read low 0.982 | locus YHR027C, strain rpn1, active compounds read low 1.02 | locus YHR030C, strain SLT2, active compounds read low 1.01 and 0.973 | locus YHR079C, strain IRE1 (second series), active compounds read low 0.984 | locus YHR079C, strain IRE1, active compounds read low 1.03 | locus YHR094C, strain hxt1, active compounds read low 0.986 | locus YHR129C, strain ARP1, active compounds read low 1.01 | locus YHR142W, strain chs7, active compounds read low 0.963 | locus YHR200W, strain rpn10, active compounds read low 1 | locus YIL066C, strain RNR3, active compounds read low 1.04 | locus YIL073C, strain SPO22, active compounds read low 1.03 | locus YIL125W, strain kgd1, active compounds read low 0.986 | locus YIR030C, strain dcg1, active compounds read low 0.987 | locus YJL095W, strain BCK1 (second series), active compounds read low 0.999 | locus YJL095W, strain BCK1, active compounds read low 1 and 1.01 | locus YJL115W, strain asf1, active compounds read low 0.994 | locus YJL129C, strain trk1, active compounds read low 0.978 | locus YJL134W, strain LCB3, active compounds read low 1.01 | locus YJL154C, strain vps35, active compounds read low 0.991 | locus YJL164C, strain tpk1, active compounds read low 1.02 | locus YJL166W, strain qcr8, active compounds read low 0.953 | locus YJL168C, strain set2, active compounds read low 0.983 | locus YJL187C, strain SWE1 (second series), active compounds read low 0.987 | locus YJL187C, strain SWE1, active compounds read low 0.996 | locus YJR043C, strain POL32, active compounds read low 1.04
